The record followed here is PubChem BioAssay AID504380 (National Center for Advancing Translational Sciences (NCATS), 2011).

Each structure is given as a SMILES string. Calls of active or inactive are those of the source. The rule behind the calls is not given here.

A short description of the experiment: RT-PCR Analysis of TSH-dependent transcripts in primary cultures of human thyrocytes. The note with it: RT-PCR mRNA levels, 48 h; DIO2 mRNA change: measured here: DIO2 transcript; NIS mRNA change: measured here: NIS transcript, concentration not given here; TG mRNA change: concentration not given here; TPO mRNA change: measured here: TPO transcript, concentration not given here; TSHR mRNA change: measured here: TSHR transcript, concentration not given here. From the text: TSH is an alpha/beta heterodimeric glycoprotein hormone secreted from the anterior pituitary gland which belongs to the glycoprotein hormone family. The actions of TSH are mediated by a seven-transmembrane receptor, which upon TSH binding couples preferentially to the G-alpha (s) protein (Gs), resulting in activation of adenylate cyclase and increase in cyclic adenosine 3', 5' monophosphate (cAMP). The TSH receptor (THSR) is mainly expressed in thyroid follicular cells and regulates their growth and function. This cell based assay was conducted on a TSHR transfected HEK 293 cell line, measuring cAMP stimulation using antibody-based Homogeneous Time Resolved Fluorescence (HTRF). Our goal is to identify small molecules that will inhibit (antagonize) the thyroid-stimulating hormone receptor (TSHR), a member of the 7 transmembrane-spanning receptor (7TMR) family of cell surface receptors. TSHR-mediated hyperthyroidism is important in thyroid pathology. The development of small molecule antagonists of TSHR may lead to therapeutic approaches for TSHR-mediated hyperthyroidism caused by constitutively activating mutations or stimulating auto-antibodies associated with Graves' disease. Graves' disease is the leading cause of hyperthyroidism and is caused by autoantibodies that stimulate TSHR (TsAbs) causing thyroid growth and unregulated overproduction of thyroid hormones and existing treatments have liabilities (agranulocytosis). In addition, TSHRs are known to be expressed in multiple extrathyroidal tissues including bone, brain, kidney, testis, fat and cells of the immune system but the role of the TSHR in these tissues is not clear. Therefore, TSHR antagonists/inverse agonists could be used as probes of extrathyroidal TSHR function. Finally, TSHR inverse agonists, which are a subclass of antagonists that inhibit agonist-independent (or basal or constitutive) TSHR signaling, could be used to inhibit TSH-independent signaling in patients with recurrent or metastatic thyroid cancer who are receiving thyroid hormone to suppress TSH. This assays looks for effects on TSH-dependent functions in primary human thyrocytes. Total RNA is purified using RNeasy Micro kits. RT-PCR is performed in 25-ul reactions using cDNA prepared from 100 ng or less of total RNA and Universal PCR Master Mix (Applied Biosystems). mRNA levels are measured using primers and probes from Applied Biosystems. Quantitative RT-PCR results are normalized to GAPDH to correct for differences in RNA input.
Thyroid tissue samples were collected from normal thyroid tissue from patients undergoing total thyroidectomy for thyroid cancer at the National Institutes of Health Clinical Center. Surgical specimens were maintained in Hanks' balanced salt solution (HBSS) on ice, minced into small pieces, and digested with 3 mg/ml collagenase type IV (Life Technologies). Monodispersed cells were plated in 10 ml DMEM with 10% FBS in 10-cm tissue culture dishes and incubated at 37C in a humidified5%CO2 incubator, and after 24 h, the primary cultures of adherent thyroid cells were obtained. For determination of thyroglobulin (TG), thyroid peroxidase (TPO), TSHR, sodium iodide symporter (NIS), or deiodinase type 2 (DIO2) mRNAexpression, thyrocytes were seeded into 12-well plates at a density of 1 x 10^5 cells per well. The cells were incubated in DMEM with 2% FBS and 1 mM 3-isobutyl-1-methylxanthine (IBMX) for 48 h in the presence or absence of compound.
Regarding `COc1ccc(C2Nc3ccccc3C(=O)N2Cc2ccco2)cc1COc1c(C)cccc1C` (stereo not given), the TG mRNA change is -71% (active), the TPO mRNA change is -40%, the NIS mRNA change was -35% and the DIO2 mRNA change came to 0%. The TSHR mRNA change was -33%.
